# Test results as given in paper PMC7819943, “Rice protein-binding microarrays: a tool to detect cis-acting elements near promoter regions in rice”.
# In all, about 35,000 sequences were measured (“fluorescence intensity (a.u.)”: median about 10,000, highest 2% from about 52,000 on). What follows is part of a selection rich in the highest values, with near analogues and random picks from the rest.
# Molecular target: T1, OsWOX13 (Oryza sativa, UniProt Q5QMM3 1-267)
# T1 sequence: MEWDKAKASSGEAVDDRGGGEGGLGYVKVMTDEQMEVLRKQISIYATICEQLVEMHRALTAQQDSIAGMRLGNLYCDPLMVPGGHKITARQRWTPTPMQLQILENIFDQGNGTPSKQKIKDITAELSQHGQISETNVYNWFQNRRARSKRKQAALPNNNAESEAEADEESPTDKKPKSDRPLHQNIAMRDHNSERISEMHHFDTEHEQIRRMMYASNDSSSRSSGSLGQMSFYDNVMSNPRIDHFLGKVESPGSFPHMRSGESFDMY
# Test: protein-binding microarray (RPBM); PBS, 2% BSA, 51.3 ng/ul salmon testes DNA, 50 uM zinc acetate, 200 nM TF, 25 C, 1 h; high values mean tight binding
# Settings: protein: recombinant; tags: N-terminal polyhistidine and DsRed monomer fusion (pET32a); label: CyDye5-dUTP incorporated in the synthesized complementary strand; 3' TTTTT single-stranded linker to array surface; dsDNA, one strand shown
# Summary of the method: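 In PBS with 2% BSA, salmon testes DNA and 50 µM zinc acetate, 200 nM protein was incubated on a custom Agilent array at 25 °C for 1 h and then washed off. The array had been made double-stranded by primer extension with Cy5-dUTP and blocked with 2% BSA. The proteins were transcription factors fused N-terminally to polyhistidine and DsRed, expressed in E. coli BL21-CodonPlus and purified on Ni–NTA. The binding signal is per-feature fluorescence intensity (arbitrary units) from an Axon 4000B scanner.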
row,Sequence,binding signal
1,TTTAATCACAAGCAAATCAATTAACTCATCCATACTCATCCGGAGTCACCTAGTGCAG,24200 fluorescence intensity (a.u.)
2,CATTCTAATTAGCAATGGTCACCACGAATGATTAATGTAGCGGAGTCACCTAGTGCAG,28200 fluorescence intensity (a.u.)
3,CTGTATATTGATTGATTGGTTATTCGCAAGAAACATGACTCGGAGTCACCTAGTGCAG,65100 fluorescence intensity (a.u.)
4,TCGTTGTAATAATTTGATTTCTTTTGCAGACGGTCTTTATCGGAGTCACCTAGTGCAG,5300 fluorescence intensity (a.u.)
5,ACGTTATTAATTACTTAGTACTACTATGAGTTAACTATGGCGGAGTCACCTAGTGCAG,18500 fluorescence intensity (a.u.)
6,AAAACAAATTTTATTATAAATATACGTTTAACTAACTTAGCGGAGTCACCTAGTGCAG,6070 fluorescence intensity (a.u.)
7,GAGTAATTACTAATTAGCTGGTACACTCAATCCAGTACGGCGGAGTCACCTAGTGCAG,59000 fluorescence intensity (a.u.)
8,TAATTGATTAATTAATAATACTCCAGCTGCAGCAACGGCACGGAGTCACCTAGTGCAG,47300 fluorescence intensity (a.u.)
9,GGTCGATCCATCGATTGATGGATCAATAATGCAAGCAAGCCGGAGTCACCTAGTGCAG,5030 fluorescence intensity (a.u.)
10,CCGAAATTTGTCTCTTAATCATATACCGCACTTTCTGCCACGGAGTCACCTAGTGCAG,16100 fluorescence intensity (a.u.)
11,ACTATTGGAGTATGGTGCGTGATTGTCCACAATTTATTCACGGAGTCACCTAGTGCAG,3150 fluorescence intensity (a.u.)
12,ATAATGGATTGCTTGTTCCAGCACTGAATGTGCTGCCAAGCGGAGTCACCTAGTGCAG,6550 fluorescence intensity (a.u.)
13,CACCATTATTGCCAATTATCCTTGCTTGCGTGGTAGAGTACGGAGTCACCTAGTGCAG,26200 fluorescence intensity (a.u.)
14,ATGATATAATTAATTAATTAGCGCGCGGTTCCACCTCCCGCGGAGTCACCTAGTGCAG,60200 fluorescence intensity (a.u.)
15,CCACCTCTAATGAAGAGGTGATTGCAACCATTCATCTCTTCGGAGTCACCTAGTGCAG,12000 fluorescence intensity (a.u.)
16,GGGTTTCAATCATTTAGGTGGACGTCCACTCATTTATTGCCGGAGTCACCTAGTGCAG,16200 fluorescence intensity (a.u.)
17,GTACTAGTATTATTGATTGATACACTTGTGATGTCATGCCCGGAGTCACCTAGTGCAG,30900 fluorescence intensity (a.u.)
18,CCGGATTTCAGTTATTTCCTAATTGCATTTCTATATGGACCGGAGTCACCTAGTGCAG,9320 fluorescence intensity (a.u.)
19,GCTGATTGCCATTGATTCATATTCATTGTGTGCCATCTGGCGGAGTCACCTAGTGCAG,58800 fluorescence intensity (a.u.)
20,TACTGCTGGATTGAATTAATGGATCAAGACTGAATTTATCCGGAGTCACCTAGTGCAG,12100 fluorescence intensity (a.u.)
21,CATAGGATCAATTTAATATATTGACATGCCATTAGGCCATCGGAGTCACCTAGTGCAG,10600 fluorescence intensity (a.u.)

row,Sequence,binding signal
1,TGACTCTTATTTAACGACTGATTGTTGTCAAGATAATGAACGGAGTCACCTAGTGCAG,3770 fluorescence intensity (a.u.)
2,CATAAACTGAAGCTCATAATTGTTTGTGAAATCGTTTATCCGGAGTCACCTAGTGCAG,16900 fluorescence intensity (a.u.)
3,CTATTAAATTGATTATATATGATTTGTAGTTTATAGTTGGCGGAGTCACCTAGTGCAG,65100 fluorescence intensity (a.u.)
4,TGGTGTAGGGTTATGATTGGATGAGTAGTGGAGGTAGGTACGGAGTCACCTAGTGCAG,8550 fluorescence intensity (a.u.)
5,CACTTAATCATATTCATCATATTCAAACGGGACCTAAGGGCGGAGTCACCTAGTGCAG,8880 fluorescence intensity (a.u.)
6,CTAAAATTTAATTAATCATACGACAGTGAATTTCTCATTTCGGAGTCACCTAGTGCAG,20300 fluorescence intensity (a.u.)
7,TATTATTTATTTTGTTTGTGATTTGCTTTGTTATTAATAGCGGAGTCACCTAGTGCAG,8380 fluorescence intensity (a.u.)
8,CCAATCCACAACATAACCATCAATCATTCATTGACGCAAGCGGAGTCACCTAGTGCAG,4680 fluorescence intensity (a.u.)
9,TTAAAATTAACTTTAAAATTTAAATTTAGATTTTAATTTTCGGAGTCACCTAGTGCAG,25700 fluorescence intensity (a.u.)
10,GGAAATATGTTAATTAAAATAATGCAACCCTAATCAGCAACGGAGTCACCTAGTGCAG,10500 fluorescence intensity (a.u.)
11,TGTTTTCCTAAGTGATTGGTGGGAAACCTCGTAGGATAAGCGGAGTCACCTAGTGCAG,9180 fluorescence intensity (a.u.)
12,TAGCCACCGTGATTGATTGATCTATAGATCGATTGGTGCCCGGAGTCACCTAGTGCAG,64000 fluorescence intensity (a.u.)
13,CCATTAAATGCACAATGACACAATTTGAGGATCAGTTTAGCGGAGTCACCTAGTGCAG,3340 fluorescence intensity (a.u.)
14,AAACAAACTAACATGGATTGATTTTCTATAGGATGGAGGGCGGAGTCACCTAGTGCAG,25200 fluorescence intensity (a.u.)
15,AGCTAATACTTAATTAATCACGCGTTAATGGACTGCTCCGCGGAGTCACCTAGTGCAG,26700 fluorescence intensity (a.u.)
16,GTCTTTATTTGATTGATCATCTGGCATCAATCAATCGGCTCGGAGTCACCTAGTGCAG,65500 fluorescence intensity (a.u.)
17,GAGCTATTGATTGATTGATTGCTGATCGCTTCCAGTTCCACGGAGTCACCTAGTGCAG,54700 fluorescence intensity (a.u.)
18,GCACTGATTGAATTGAACTGTATAGAACAAAATGAAATTTCGGAGTCACCTAGTGCAG,19600 fluorescence intensity (a.u.)
19,CTTAATTACTATTCCCTCCGTCATACAATATAAGAGATTTCGGAGTCACCTAGTGCAG,22500 fluorescence intensity (a.u.)
20,GCTCGATTGCCTTTTCATCATTCACATTGTTCTTCTTCTTCGGAGTCACCTAGTGCAG,11600 fluorescence intensity (a.u.)
21,TGCTAATGATGGATTAATTAAGCTTAATAAATTCATCTCGCGGAGTCACCTAGTGCAG,53700 fluorescence intensity (a.u.)
